The values that follow come from PMC7862700, “An all-to-all approach to the identification of sequence-specific readers for epigenetic DNA modifications on cytosine”.

What all share (test): DAPPL (digital affinity profiling via proximity ligation, sequencing); 10 mM Tris-HCl pH 7.5, 50 mM NaCl, 1 mM DTT, 4% glycerol, room temperature, 30 min; GST-TFs on glutathione beads, 16-mer random dsDNA library, 0.1% formaldehyde crosslink after washing; high values mean tight binding
One assay deals with T1, FLI1 (Homo sapiens, UniProt Q01543 1-452).
T1 sequence: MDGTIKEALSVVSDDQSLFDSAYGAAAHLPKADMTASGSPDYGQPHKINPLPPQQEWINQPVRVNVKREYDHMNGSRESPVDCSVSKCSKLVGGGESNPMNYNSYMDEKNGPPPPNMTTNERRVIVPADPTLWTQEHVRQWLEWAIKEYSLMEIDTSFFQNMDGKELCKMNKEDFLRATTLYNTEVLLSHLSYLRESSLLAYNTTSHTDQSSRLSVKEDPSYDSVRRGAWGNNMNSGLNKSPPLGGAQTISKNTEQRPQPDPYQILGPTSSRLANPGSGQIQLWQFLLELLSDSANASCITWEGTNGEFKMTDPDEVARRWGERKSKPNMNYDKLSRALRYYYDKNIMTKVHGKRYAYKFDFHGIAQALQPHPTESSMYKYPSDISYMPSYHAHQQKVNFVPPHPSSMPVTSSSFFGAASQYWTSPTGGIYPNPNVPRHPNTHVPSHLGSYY
The note with it: protein: recombinant; tags: N-terminal GST; dsDNA, one strand shown. The procedure, abridged: (§1)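 Pools were built from human transcription factors expressed in yeast as GST fusions, captured on glutathione beads and DNA-barcoded, along with a tag-only sample. Incubation with 200 nmole of a 16-mer random double-stranded DNA library lasted 30 min at room temperature in Tris/NaCl/DTT/glycerol buffer, and was followed by washing, 0.1% formaldehyde crosslinking, proximity ligation, PCR amplification and Illumina NextSeq500 sequencing. Binding signal is the quotient of each hexamer's read frequency for a factor and its frequency for the tag-only sample.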

Another assay addresses T2, ELK1 (Homo sapiens, UniProt P19419 1-428).
T2 sequence: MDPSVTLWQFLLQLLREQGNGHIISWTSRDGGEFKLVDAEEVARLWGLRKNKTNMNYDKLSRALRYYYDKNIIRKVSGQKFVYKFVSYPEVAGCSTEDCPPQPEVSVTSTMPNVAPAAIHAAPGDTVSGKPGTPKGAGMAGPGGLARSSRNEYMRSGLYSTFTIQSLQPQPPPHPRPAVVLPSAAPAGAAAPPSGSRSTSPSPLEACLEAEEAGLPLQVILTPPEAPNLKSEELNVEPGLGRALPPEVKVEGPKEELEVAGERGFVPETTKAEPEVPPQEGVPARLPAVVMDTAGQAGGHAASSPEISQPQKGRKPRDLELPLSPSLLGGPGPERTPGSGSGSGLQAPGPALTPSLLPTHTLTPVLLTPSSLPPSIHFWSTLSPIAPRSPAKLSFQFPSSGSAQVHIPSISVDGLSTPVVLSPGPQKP
The note with it: protein: recombinant; tags: N-terminal GST; dsDNA, one strand shown. The procedure, abridged:
as §1

Another assay deals with T3, GABPA (Homo sapiens, UniProt Q06546 1-454).
T3 sequence: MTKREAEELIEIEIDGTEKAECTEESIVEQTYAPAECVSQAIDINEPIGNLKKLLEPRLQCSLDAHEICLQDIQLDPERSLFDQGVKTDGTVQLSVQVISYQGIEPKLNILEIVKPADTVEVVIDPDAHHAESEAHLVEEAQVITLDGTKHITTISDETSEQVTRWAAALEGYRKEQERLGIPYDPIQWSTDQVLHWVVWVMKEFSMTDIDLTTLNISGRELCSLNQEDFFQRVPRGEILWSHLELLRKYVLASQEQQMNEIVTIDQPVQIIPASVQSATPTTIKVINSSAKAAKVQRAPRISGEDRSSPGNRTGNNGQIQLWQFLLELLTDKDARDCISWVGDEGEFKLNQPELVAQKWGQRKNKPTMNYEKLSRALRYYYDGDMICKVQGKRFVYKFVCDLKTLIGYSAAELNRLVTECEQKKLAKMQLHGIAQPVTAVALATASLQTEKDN
The note with it: protein: recombinant; tags: N-terminal GST; dsDNA, one strand shown. The procedure, abridged:
as §1

The next assay deals with T4, ERG (Homo sapiens, UniProt P11308 1-479).
T4 sequence: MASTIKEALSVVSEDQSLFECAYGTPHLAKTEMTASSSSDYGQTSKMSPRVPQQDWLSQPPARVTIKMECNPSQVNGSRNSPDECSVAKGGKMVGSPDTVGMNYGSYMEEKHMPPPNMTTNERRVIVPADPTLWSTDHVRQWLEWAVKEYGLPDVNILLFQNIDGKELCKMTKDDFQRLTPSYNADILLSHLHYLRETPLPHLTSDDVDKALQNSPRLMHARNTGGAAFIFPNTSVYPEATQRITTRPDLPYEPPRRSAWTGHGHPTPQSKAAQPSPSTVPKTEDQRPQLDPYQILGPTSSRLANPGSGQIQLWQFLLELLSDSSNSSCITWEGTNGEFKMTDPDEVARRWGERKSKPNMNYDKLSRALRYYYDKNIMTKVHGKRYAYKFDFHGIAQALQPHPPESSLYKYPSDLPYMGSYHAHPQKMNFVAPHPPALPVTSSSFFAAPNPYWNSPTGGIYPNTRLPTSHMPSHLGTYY
The note with it: protein: recombinant; tags: N-terminal GST; dsDNA, one strand shown. The procedure, abridged:
as §1

The target in the next assay is ELF1 (Homo sapiens, UniProt P32519 1-619). The note with it: protein: recombinant; tags: N-terminal GST; dsDNA, one strand shown. The procedure, abridged: as §1
ELF1, sequence (P32519 whole entry): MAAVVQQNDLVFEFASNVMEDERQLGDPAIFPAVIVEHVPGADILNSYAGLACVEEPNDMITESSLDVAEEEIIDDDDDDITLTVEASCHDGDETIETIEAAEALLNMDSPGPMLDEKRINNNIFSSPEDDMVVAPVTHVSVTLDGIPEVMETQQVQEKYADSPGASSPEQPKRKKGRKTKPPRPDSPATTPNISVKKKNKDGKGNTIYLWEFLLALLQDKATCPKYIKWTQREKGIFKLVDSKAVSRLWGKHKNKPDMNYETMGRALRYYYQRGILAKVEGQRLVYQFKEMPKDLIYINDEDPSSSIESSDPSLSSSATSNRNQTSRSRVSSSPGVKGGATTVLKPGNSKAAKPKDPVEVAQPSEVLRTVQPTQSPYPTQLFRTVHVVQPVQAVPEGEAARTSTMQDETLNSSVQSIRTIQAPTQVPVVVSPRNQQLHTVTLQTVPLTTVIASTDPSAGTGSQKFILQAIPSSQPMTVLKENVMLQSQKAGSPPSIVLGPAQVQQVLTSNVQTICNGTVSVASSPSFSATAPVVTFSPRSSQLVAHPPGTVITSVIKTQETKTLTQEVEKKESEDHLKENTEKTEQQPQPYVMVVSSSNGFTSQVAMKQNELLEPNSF
A further assay has as its target T5, EHF (Homo sapiens, UniProt Q9NZC4 1-300).
T5 sequence: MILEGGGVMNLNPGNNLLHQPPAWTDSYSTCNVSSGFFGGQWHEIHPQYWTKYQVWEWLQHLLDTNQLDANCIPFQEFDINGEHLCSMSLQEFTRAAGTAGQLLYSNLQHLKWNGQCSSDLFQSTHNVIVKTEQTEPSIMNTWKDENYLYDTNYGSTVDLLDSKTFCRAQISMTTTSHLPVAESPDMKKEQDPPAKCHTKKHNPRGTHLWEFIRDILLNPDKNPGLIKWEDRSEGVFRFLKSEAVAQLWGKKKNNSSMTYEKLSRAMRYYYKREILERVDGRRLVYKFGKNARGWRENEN
The note with it: protein: recombinant; tags: N-terminal GST; dsDNA, one strand shown. The procedure, abridged: as §1

The target in a further assay is SPI1 (Homo sapiens, UniProt P17947 1-270). The note with it: protein: recombinant; tags: N-terminal GST; dsDNA, one strand shown. The procedure, abridged: as §1
The target of another assay is SPIB (Homo sapiens, UniProt Q01892 1-262). The note with it: protein: recombinant; tags: N-terminal GST; dsDNA, one strand shown. The procedure, abridged: as §1
SPIB, sequence (Q01892 whole entry): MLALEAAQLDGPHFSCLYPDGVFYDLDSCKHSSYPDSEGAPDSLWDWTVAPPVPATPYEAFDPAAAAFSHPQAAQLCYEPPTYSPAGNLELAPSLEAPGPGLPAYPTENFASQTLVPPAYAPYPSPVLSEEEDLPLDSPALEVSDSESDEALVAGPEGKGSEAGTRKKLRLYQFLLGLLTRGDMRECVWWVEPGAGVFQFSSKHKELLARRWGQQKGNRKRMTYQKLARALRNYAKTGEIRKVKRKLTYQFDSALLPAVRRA
The next assay addresses T6, ELK3 (Homo sapiens, UniProt P41970 1-407).
T6 sequence: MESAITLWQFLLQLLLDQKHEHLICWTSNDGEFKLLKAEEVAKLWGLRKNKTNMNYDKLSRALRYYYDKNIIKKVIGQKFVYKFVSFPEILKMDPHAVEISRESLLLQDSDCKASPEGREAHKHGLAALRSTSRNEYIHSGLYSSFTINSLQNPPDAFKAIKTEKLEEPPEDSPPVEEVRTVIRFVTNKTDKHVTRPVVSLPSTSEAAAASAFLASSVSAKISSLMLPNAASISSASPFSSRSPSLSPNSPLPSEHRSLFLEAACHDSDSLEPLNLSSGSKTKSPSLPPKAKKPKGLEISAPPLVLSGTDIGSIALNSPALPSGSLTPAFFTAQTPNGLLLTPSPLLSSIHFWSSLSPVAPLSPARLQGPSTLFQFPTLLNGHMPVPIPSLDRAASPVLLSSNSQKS
The note with it: protein: recombinant; tags: N-terminal GST; dsDNA, one strand shown. The procedure, abridged: as §1

The target of a further assay is T7, FEV (Homo sapiens, UniProt Q99581 1-238).
T7 sequence: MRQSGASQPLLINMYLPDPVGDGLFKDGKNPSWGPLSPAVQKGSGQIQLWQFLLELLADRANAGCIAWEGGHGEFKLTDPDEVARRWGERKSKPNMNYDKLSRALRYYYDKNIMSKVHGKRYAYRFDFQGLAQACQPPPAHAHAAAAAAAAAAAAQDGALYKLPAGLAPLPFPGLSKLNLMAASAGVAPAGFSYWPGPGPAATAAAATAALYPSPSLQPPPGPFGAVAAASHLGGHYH
The note with it: protein: recombinant; tags: N-terminal GST; dsDNA, one strand shown. The procedure, abridged: as §1

Another assay addresses ETV5 (Homo sapiens, UniProt P41161 1-510). The note with it: protein: recombinant; tags: N-terminal GST; dsDNA, one strand shown. The procedure, abridged:
as §1

A further assay has as its target HSF1 (Homo sapiens, UniProt Q00613 1-529). The note with it: protein: recombinant; tags: N-terminal GST; chain copies: 3; dsDNA, one strand shown. The procedure, abridged:
as §1

The target in the next assay is T8, SPIC (Homo sapiens, UniProt Q8N5J4 1-248).
T8 sequence: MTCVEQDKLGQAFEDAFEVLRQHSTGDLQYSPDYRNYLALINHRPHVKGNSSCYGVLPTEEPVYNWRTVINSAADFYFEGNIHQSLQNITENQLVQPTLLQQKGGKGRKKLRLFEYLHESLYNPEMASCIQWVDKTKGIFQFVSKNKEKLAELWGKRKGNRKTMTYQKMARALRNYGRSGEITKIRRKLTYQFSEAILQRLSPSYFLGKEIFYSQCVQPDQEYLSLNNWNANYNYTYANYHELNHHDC
The note with it: protein: recombinant; tags: N-terminal GST; dsDNA, one strand shown. The procedure, abridged: as §1

The target of the next assay is ELF4 (Homo sapiens, UniProt Q99607 1-663). The note with it: protein: recombinant; tags: N-terminal GST; dsDNA, one strand shown. The procedure, abridged: as §1
ELF4, sequence (Q99607 whole entry): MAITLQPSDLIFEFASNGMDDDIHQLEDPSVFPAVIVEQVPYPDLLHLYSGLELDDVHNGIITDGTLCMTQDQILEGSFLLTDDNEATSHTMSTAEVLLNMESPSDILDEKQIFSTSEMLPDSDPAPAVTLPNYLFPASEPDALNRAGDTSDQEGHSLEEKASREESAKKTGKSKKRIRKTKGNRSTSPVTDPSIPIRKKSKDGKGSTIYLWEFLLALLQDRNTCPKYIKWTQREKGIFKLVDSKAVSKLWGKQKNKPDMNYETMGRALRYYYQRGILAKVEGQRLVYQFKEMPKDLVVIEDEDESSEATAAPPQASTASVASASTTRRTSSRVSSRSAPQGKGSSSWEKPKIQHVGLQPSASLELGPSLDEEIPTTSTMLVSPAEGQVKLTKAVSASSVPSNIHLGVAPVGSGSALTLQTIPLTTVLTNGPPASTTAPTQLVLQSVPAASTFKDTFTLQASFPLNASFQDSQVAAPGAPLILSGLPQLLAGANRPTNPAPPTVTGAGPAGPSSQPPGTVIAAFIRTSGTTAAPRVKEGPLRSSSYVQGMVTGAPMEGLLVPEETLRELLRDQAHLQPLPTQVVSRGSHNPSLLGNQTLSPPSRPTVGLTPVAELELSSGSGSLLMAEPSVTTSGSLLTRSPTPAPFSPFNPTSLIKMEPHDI
The target in the next assay is T9, ELK4 (Homo sapiens, UniProt P28324-2 1-405).
T9 sequence: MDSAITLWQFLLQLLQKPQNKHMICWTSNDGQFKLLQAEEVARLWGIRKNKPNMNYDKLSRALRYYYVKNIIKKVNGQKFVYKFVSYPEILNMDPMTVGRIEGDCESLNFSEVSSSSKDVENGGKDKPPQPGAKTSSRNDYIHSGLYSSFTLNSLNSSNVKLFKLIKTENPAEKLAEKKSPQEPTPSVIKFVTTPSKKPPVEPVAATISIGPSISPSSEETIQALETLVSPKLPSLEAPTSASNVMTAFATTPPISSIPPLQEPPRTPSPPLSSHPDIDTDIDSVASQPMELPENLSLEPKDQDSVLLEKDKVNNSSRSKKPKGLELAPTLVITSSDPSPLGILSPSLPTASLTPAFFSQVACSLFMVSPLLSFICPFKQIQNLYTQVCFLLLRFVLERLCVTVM
The note with it: protein: recombinant; tags: N-terminal GST; dsDNA, one strand shown. The procedure, abridged:
as §1

The next assay has as its target T10, ETV2 (Homo sapiens, UniProt O00321 1-342).
T10 sequence: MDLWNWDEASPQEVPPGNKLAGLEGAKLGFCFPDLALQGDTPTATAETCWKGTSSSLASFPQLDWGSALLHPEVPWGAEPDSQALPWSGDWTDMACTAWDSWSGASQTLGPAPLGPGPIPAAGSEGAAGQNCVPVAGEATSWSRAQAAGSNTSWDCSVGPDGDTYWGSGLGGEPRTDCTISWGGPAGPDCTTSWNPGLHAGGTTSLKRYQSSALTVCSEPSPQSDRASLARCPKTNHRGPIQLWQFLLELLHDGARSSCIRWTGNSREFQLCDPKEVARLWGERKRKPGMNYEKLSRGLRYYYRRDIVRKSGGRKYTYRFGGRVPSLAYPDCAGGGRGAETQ
The note with it: protein: recombinant; tags: N-terminal GST; dsDNA, one strand shown. The procedure, abridged: as §1

In another assay the target is T11, ELF3 (Homo sapiens, UniProt P78545 1-371).
T11 sequence: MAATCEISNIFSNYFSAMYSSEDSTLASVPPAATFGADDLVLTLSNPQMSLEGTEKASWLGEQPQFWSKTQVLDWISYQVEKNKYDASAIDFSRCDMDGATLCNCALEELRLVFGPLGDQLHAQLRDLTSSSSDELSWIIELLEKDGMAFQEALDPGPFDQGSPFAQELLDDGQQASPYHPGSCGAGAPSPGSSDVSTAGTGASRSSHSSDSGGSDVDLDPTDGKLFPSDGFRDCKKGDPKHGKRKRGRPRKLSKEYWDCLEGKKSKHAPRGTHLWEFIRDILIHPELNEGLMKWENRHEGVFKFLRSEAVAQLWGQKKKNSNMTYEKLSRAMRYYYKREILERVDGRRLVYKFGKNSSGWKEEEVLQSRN
The note with it: protein: recombinant; tags: N-terminal GST; dsDNA, one strand shown. The procedure, abridged:
as §1

A further assay addresses CRX (Homo sapiens, UniProt O43186 1-299). The note with it: protein: recombinant; tags: N-terminal GST; dsDNA, one strand shown. The procedure, abridged: as §1
A further assay has as its target ETV1 (Homo sapiens, UniProt P50549 1-477). The note with it: protein: recombinant; tags: N-terminal GST; dsDNA, one strand shown. The procedure, abridged: as §1

ETV1, sequence (P50549 whole entry): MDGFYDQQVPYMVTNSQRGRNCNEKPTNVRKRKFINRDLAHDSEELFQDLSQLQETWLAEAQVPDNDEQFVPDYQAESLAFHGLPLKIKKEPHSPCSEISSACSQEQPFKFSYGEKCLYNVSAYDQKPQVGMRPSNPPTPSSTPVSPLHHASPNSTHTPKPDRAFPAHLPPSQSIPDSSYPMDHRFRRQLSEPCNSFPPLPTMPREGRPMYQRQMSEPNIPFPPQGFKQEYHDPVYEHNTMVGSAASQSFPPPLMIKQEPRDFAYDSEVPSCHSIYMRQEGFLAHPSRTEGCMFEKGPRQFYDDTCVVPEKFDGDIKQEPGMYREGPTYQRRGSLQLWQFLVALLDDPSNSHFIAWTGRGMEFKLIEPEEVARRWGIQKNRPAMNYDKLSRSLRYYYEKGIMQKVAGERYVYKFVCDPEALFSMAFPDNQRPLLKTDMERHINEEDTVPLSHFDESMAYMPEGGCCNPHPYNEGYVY
ETV5, sequence (P41161 whole entry): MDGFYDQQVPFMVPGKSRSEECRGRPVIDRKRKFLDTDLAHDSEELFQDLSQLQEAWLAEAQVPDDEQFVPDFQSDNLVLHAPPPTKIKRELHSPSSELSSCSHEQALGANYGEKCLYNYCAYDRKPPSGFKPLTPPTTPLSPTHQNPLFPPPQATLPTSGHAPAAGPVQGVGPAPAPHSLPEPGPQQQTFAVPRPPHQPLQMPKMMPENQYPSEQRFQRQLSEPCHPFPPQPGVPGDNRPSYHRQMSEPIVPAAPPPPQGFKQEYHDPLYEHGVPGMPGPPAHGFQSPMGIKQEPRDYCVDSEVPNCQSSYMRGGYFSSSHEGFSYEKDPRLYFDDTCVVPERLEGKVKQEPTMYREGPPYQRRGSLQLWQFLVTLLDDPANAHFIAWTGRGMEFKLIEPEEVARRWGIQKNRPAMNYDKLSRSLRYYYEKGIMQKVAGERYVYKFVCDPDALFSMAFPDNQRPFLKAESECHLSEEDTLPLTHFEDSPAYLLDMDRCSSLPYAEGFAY
CRX, sequence (O43186 whole entry): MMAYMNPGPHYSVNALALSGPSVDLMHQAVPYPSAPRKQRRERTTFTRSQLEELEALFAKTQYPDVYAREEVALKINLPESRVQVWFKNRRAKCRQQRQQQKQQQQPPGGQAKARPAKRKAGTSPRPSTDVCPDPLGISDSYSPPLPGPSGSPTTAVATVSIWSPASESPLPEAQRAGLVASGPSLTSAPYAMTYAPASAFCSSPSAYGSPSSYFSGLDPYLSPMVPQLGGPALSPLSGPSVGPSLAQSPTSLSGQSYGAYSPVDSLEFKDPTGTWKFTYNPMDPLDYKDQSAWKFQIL
HSF1, sequence (Q00613 whole entry): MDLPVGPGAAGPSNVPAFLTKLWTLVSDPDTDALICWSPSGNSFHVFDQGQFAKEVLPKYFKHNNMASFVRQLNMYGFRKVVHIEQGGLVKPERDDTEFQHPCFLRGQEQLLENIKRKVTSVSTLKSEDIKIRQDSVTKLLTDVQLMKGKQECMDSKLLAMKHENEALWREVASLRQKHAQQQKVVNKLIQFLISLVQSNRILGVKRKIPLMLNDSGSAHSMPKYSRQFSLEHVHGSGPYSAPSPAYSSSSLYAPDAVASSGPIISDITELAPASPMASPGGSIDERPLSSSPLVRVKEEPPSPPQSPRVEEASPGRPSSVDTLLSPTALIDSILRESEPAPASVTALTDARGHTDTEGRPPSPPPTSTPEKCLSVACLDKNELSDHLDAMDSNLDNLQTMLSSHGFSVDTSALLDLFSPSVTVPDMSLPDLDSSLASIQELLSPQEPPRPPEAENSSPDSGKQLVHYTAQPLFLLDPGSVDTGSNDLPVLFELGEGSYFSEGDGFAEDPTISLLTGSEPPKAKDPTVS

Consider ATGGAA, for which the binding signal is 1.17 fold enrichment (6-mer frequency, TF over GST control) with FLI1; 1.11 fold enrichment (6-mer frequency, TF over GST control) in the assay with ELK1; 1.18 fold enrichment (6-mer frequency, TF over GST control) with GABPA; 1.26 fold enrichment (6-mer frequency, TF over GST control) in the assay with ERG; 1.16 fold enrichment (6-mer frequency, TF over GST control) with ELF1; 1.2 fold enrichment (6-mer frequency, TF over GST control) with EHF. Moreover, the binding signal with SPI1 is 1.18 fold enrichment (6-mer frequency, TF over GST control); in the assay with SPIB it was 1.19 fold enrichment (6-mer frequency, TF over GST control); with ELK3, 1.11 fold enrichment (6-mer frequency, TF over GST control); in the assay with FEV, 1.16 fold enrichment (6-mer frequency, TF over GST control); with ETV5, 1.16 fold enrichment (6-mer frequency, TF over GST control); with HSF1, 1.86 fold enrichment (6-mer frequency, TF over GST control). Besides, the binding signal with SPIC was 1.22 fold enrichment (6-mer frequency, TF over GST control); with ELF4, 1.19 fold enrichment (6-mer frequency, TF over GST control); with ELK4, 1.13 fold enrichment (6-mer frequency, TF over GST control); with ETV2, 1.26 fold enrichment (6-mer frequency, TF over GST control); with ELF3, 1.16 fold enrichment (6-mer frequency, TF over GST control); in the assay with CRX, 1.22 fold enrichment (6-mer frequency, TF over GST control). Further, in the assay with ETV1, the binding signal was 1.24 fold enrichment (6-mer frequency, TF over GST control).
